# Rows were chosen to be rich in hits. Some 10% of all compounds tested hit in one or more screens of this group.
# NIH3T3 tox: cytotoxic compounds in NIH 3T3 cells; NIH 3T3 viability, CellTiter-Glo ATP luminescence, 48-72 h; Potency, µM (doses to about 96.7 µM), for the others: at the top dose activity change, negative = cytotoxicity, actives largely listed as inhibitors; 94,000 tested, 4.3% active; further: nearly all actives have a fitted effect of over 55% in size
#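 Cells were seeded at 400 per well, treated with pin-transferred compound, and kept 48 or 72 hr at 37 °C before CellTiter-Glo addition and luminescence imaging of cellular ATP.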
# GPT2 inh: blocks human glutamate pyruvate transaminase 2; Q8TD30; Recombinant GPT2, coupled pyruvate oxidase/HRP Amplex Red fluorescence; Potency, µM (doses to about 57.7 µM), inactives show at the highest dose activity change, negative = inhibition, hits mostly inhibitors; 100,000 tested, 0.25% active; AID 1671188; further: nearly all actives have a fitted effect of over 60% in size
# Target sequence (Q8TD30 whole entry, looked up): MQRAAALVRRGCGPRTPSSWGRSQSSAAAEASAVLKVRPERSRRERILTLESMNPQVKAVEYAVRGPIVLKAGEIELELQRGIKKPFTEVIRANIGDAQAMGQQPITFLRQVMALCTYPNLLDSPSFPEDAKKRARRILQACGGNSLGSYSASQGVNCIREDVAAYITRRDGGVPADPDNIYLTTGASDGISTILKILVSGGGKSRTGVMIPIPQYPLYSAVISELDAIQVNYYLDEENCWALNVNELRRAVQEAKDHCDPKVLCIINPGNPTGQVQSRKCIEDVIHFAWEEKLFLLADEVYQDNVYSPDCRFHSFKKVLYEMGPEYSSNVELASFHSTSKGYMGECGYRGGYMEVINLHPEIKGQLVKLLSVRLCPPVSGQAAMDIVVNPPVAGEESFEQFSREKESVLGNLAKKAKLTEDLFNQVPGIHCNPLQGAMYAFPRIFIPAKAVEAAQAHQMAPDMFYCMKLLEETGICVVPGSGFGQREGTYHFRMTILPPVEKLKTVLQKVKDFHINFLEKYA
#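 Inhibition is scored from Amplex Red fluorescence generated when pyruvate oxidase and HRP act on pyruvate released by GPT2. Reactions contain 10ng/uL enzyme, 250uM a-KG and 2mM L-alanine and run 30 min at room temperature.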
# Luciferase inh: inhibitors of firefly (Photinus pyralis) luciferase | P08659 | purified P. pyralis luciferase, luminescence, biochemical | Potency, µM (top dose mostly 115 µM), actives largely listed as inhibitors | 76,000 tested, 2.5% active | AID 1347043; further: nearly all actives have a fitted effect of over 65% in size
#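 Biochemical qHTS: compound (6-point titration) added to 10uM D-luciferin plus 10uM ATP in Tris acetate pH 7.5 buffer with Mg, Tween-20 and BSA, then purified enzyme at 10nM; light output imaged.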
# HEK293 tox: HEK 293 cell cytotoxicity | HEK 293 viability, ATP luminescence (CellTiter-Glo), 48-72 h | 94,000 tested, 6.6% active | Potency, µM (highest dose often 115 µM), for inactives: at the top dose activity change, negative = cytotoxicity, hits mostly inhibitors | AID 1345083; further: nearly all actives have a fitted effect of over 60% in size
#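 ATP-coupled CellTiter-Glo luminescence served as viability read-out, recorded 10 min after reagent addition at room temperature. HEK 293 cells, 250 cells/well, had been incubated with pintool-transferred compound for 48 or 72 hr at 37 degree Celsius.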
# hNpr1 antagonist: antagonists of human natriuretic peptide receptor Npr1. P16066. Potency, µM (top dose mostly 46.3 µM), for inactives: top-dose activity change, negative = inhibition, actives largely listed as inhibitors. AID 1347048. HEK293 hNpr1 GloSensor cGMP, ANP-stimulated luminescence. 76,000 tested, 1.6% active; calls by dose curve; further: nearly all actives have a fitted effect of over 60% in size
#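 Compound pre-incubated 30 min at room temperature on GloSensor-loaded HEK293 cells stably carrying hNpr1 and the pGS-40F cGMP biosensor. Stimulation uses hNppA at 0.1 nM final; luminescence is taken at baseline and 20 min post-agonist.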
# * marks the source's active call; other numbers are inactive results; i = inactive; ? = inconclusive; nt = no result given; [ ] = remark or other dose. Unless noted, the call rests on the fitted dose curve; in most records, active means well fitted curve in the direction sought with a large enough effect; inconclusive means small, poorly fitted or top-dose-only effect, or another doubt; inactive means no such curve, though single readings can be large; an effect the other way counts as inactive or inconclusive. On the % scale 0 is the no-effect control and ±100 the full control effect; potency means the concentration at half of the fitted maximal effect.
SMILES,NIH3T3 tox,GPT2 inh,Luciferase inh,HEK293 tox,hNpr1 antagonist
O=C(c1cnc2c(c1)N(C(=O)CCc1ccccc1)CCC2)N1CCN(Cc2ccccc2)CC1,-13%,i,i,?,-1%
CC(C)c1noc(C2CCN(C(=O)Cn3ccc4ccccc4c3=O)CC2)n1,1%,-8%,i,?,2%
CCOc1cc(=O)n2c(c1C(=O)Nc1ccc(C)cc1C)CCCC2,-16%,i,i,-32%,1%
COc1ncccc1-c1nccc2c(=O)cc(N(C)C3CCOCC3)oc12,?,1%[88.5 µM],i,-18%[172 µM],-4%[70.6 µM]
Cn1ncc2c(C(=O)Nc3cccc(C(F)(F)F)c3)cc(-c3ccc(C(F)(F)F)cc3)nc21,7.9µM*,nt,nt,11µM*,nt
Cc1ccc(C(=O)N2C(C(=O)N3CCOCC3)COC23CCN(C(=O)c2ccccc2C)CC3)cc1 (centres undefined),-9%,i,i,-5%,1%
O=C(c1cccc(Cl)c1)N1CCCC2(C1)NC(=O)N(Cc1ccccc1)C2=O (centres undefined),?,1%,i,-2%,-23%
COc1ccccc1-c1[nH]nc2ncc(-c3ccccc3C)nc12,50µM*,-5%[88.5 µM],i,50µM*,-17%[70.6 µM]
O=C(CN1C(=O)NC(c2ccc(Cl)cc2)C2=C1COC2=O)Nc1ccc2c(c1)CCC2 (centres undefined),25µM*,4%,i,22µM*,-29%
CCNC(=O)N1CC(C(=O)NCc2cccc(F)c2)CC(c2ccc(F)c(C)c2)C1 (centres undefined),?,2%,i,?,-2%
CC(C)CNC(=O)c1cc(-c2ccccc2F)cc2c1OCCN2Cc1cccnc1,45µM*,-14%[88.5 µM],i,50µM*,-24%[70.6 µM]
CCc1nc(-c2c3n(c(=O)n(CC(=O)Nc4cccc(OC)c4)c2=O)CCCC3)no1,-6%,i,i,-1%,21%
O=C(c1cccc2[nH]ccc12)N1CCC(N2C(=O)C(OCC3CC3)C23CCOCC3)CC1 (centres undefined),-9%,i,i,-3%,2%
COc1ccc(Nc2ccnc(N3CCC(NC(=O)c4ccccc4Cl)CC3)n2)cc1,?,i,nt,40µM*,nt
O=C(Nc1ccc(Oc2ccccc2)cc1)N[C@H]1CO[C@H]2[C@@H]1OC[C@@H]2n1nnnc1Oc1ccc(-n2cncn2)cc1,?,0%,i,25µM*,-25%
O=C(c1ccc(Cl)cc1)N1CC2(CCCN(Cc3ccccn3)C2)Cc2ccccc21 (centres undefined),?,i,nt,32µM*,nt
C[S+](=O)([O-])NC1CC2(CCN(C(=O)CCCN)CC2)c2ccccc21 (centres undefined),5%,-7%,nt,0%,nt
C[S+](=O)([O-])c1cccc(NC(=O)Cc2c[nH]c3ncc(-c4cccnc4)cc23)c1,35µM*,-9%[88.5 µM],i,?,9%[70.6 µM]
CCCCc1cc(C[C@@H]2C[C@H](NC(=O)c3cccc(F)c3)C2(C)C)no1,63µM*,-28%[88.5 µM],i,63µM*,?
NCc1ccccc1-c1ccc(OC(F)(F)F)cc1,?,i,nt,56µM*,nt
Cc1ccc(-c2cc(C(=O)NCc3cccc(Cl)c3)c3cnn(C)c3n2)cc1,-24%,i,nt,3%,nt
CO[C@H]1/C=C\O[C@@]2(C)Oc3c(C)c(O)c4c(O)c(c5c(nc6cc(C)ccn65)c4c3C2=O)NC(=O)/C(C)=C\C=C/[C@H](C)[C@H](O)[C@@H](C)[C@@H](O)[C@@H](C)[C@H](OC(C)=O)[C@@H]1C,nt,-23%,nt,nt,nt
CC1=C[C@@H](CO)[C@H](C(C)C)C[C@H]1Cc1nnc(-c2ccncc2)o1,-25%[174 µM],i,i,100µM*,-15%[70.6 µM]
Cc1cc(C[C@@H]2COC[C@@H]2NC(=O)c2c(-c3ccccc3)noc2C)on1,i,i,i,-9%,5%
Clc1cccc(CN2CC[C@H](c3nc4ccccc4o3)C2)c1,-20%[174 µM],i,i,?,-7%[70.6 µM]
SMILES,NIH3T3 tox,GPT2 inh,Luciferase inh,HEK293 tox,hNpr1 antagonist
COc1cccc(CN2C(=O)OC3(CCN(Cc4ccc5c(c4)CCO5)CC3)C2(C)c2cccnc2)c1 (centres undefined),?,1%,i,?,2%
CC1=C[C@@H](CNC(=O)c2ccc(C#N)cc2)[C@H](C(C)C)C[C@H]1Cc1nnc(-c2ccncc2)o1,?,-15%,i,?,?
CN1CCN(Cc2ccc(CC3CCN(C(=O)c4ccc5cc[nH]c5c4)CC3)cc2)CC1,32µM*,i,nt,?,nt
COc1ccc(CCNC(=O)c2ccc(Cn3ccn4nc5c(c4c3=O)CCCC5)cc2)cc1OC,?,-3%,i,40µM*,?
O=C1COCC2(CN(Cc3cc(F)ccc3F)C2)CN1Cc1ccccc1,-27%[138 µM],4%[88.5 µM],i,100µM*,1%[70.6 µM]
COc1ccc2nc(C[C@@H]3C[C@@H](C(C)C)[C@H](CNC(=O)[C@@H]4CCCC[C@@H]4C(=O)O)C=C3C)[nH]c2c1,-4%,i,i,3%,6%
CN1c2cc(C(=O)N3CCN(c4ccccc4)CC3)ccc2C(=O)N2CCCCCC21 (centres undefined),?,-2%,i,?,-1%
CN(C)c1cc(=O)c2ccnc(Nc3ccccn3)c2o1,71µM*,?,i,-25%[230 µM],8%[70.6 µM]
CCc1nc2c(c(-c3ccc(Cl)cc3)n1)CN([S+](C)(=O)[O-])CC2,45µM*,i,i,i,4%[70.6 µM]
COc1ccc(C(=O)N2CCC(N3C(=O)c4c(c(C)nn4-c4ccccc4)C3C(C)C)CC2)cc1 (centres undefined),-27%,nt,nt,-13%,nt
O=C(NCCCN1CCc2ccccc2C1)C1Cn2cccc2C(=O)N1Cc1ccccc1 (centres undefined),?,i,i,-12%,-7%
C[S+](=O)([O-])NC1CCN(C(=O)N2CC3CC(C2)[C@H]2CCCC(=O)N2C3)CC1 (some centres undefined),i,1%,i,-1%,-4%
CC(C)n1cc(CN2CCC(Oc3ccc(C(=O)NC4CCCC4)cc3Cl)CC2)cn1,40µM*,0%,i,?,3%
CCCn1cc(CNC(=O)c2cc3c(s2)CCC(C)C3)cn1 (centres undefined),?,-10%,32µM*,?,?
O=[S+]([O-])(Nc1nncs1)c1ccc2c(c1)OCCN(Cc1cccs1)C2,25µM*,i,i,-30%[172 µM],-10%[70.6 µM]
COc1ccc(S(=O)(=O)N2CCOC[C@H](Oc3ccc(C(F)(F)F)cn3)C2)cc1,?,0%[88.5 µM],i,100µM*,?
COc1ccc(CN2Cc3[nH]nc(-c4cccnc4OC)c3CC2=O)cc1,?,i,i,71µM*,1%[70.6 µM]
COc1cccc(-c2noc(N3CCCC3)n2)c1OC,3%,-8%,?,0%,5%
CCCCn1c(=O)c(C(=O)NCCc2ccccc2)nc2cccnc21,?,i,nt,45µM*,nt
COc1ccccc1-c1cccc(CN2CCCC(C(=O)N3CCN(Cc4ccccc4)CC3)C2)c1 (centres undefined),35µM*,-16%,nt,40µM*,nt

# Compound activity as filed in PubChem.
